Active and inactive are the calls of the source.
Columns and labels:
[1] = binders of probe aFSTL3 on microarray, primary screen, stem cell growth factor project, biochemical, small-molecule microarray, fluorescence 635/667 (AID 1064); settings: higher = more signal;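 note: measures binding of the biotinylated anti-FSTL3 antibody to printed compounds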
[2] = binders from COS7 lysate, DM2A8 probe, primary screen, torsin A project, cell lysate, small-molecule microarray, fluorescence 635/667 (AID 1065); settings: higher = more signal, COS7 lysate expressing mutant human TOR1A
[3] = binders of probe aFGF2 on microarray, primary screen, stem cell growth factor project, biochemical, small-molecule microarray, fluorescence 635/667 (AID 1067); settings: higher = more signal;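 note: measures binding of biotinylated aFGF2 protein to printed compounds on slides; z-score merges feature fluorescence and signal-to-noise across triplicate slides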
[4] = binders of probe aFGF10 on microarray, primary screen, stem cell growth factor project, biochemical, small-molecule microarray, fluorescence 635/667 (AID 1071); settings: higher = more signal;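 note: score merges 667 nm spot intensity and signal to noise from triplicate slides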
[5] = molecular target: Neurogenic locus notch homolog protein 2 (Homo sapiens) (UniProt Q04721); experiment: Notch2 binders on small-molecule microarrays, primary screen, biochemical, small-molecule microarray, 635 nm fluorescence, stem cell growth factors (AID 1073); settings: Notch2 binding, higher = more signal
[6] = molecular target: Pro-neuregulin-1, membrane-bound isoform (Homo sapiens) (UniProt Q02297); experiment: NRG1 binders on small-molecule microarrays, primary screen, psychiatric disease protein project, biochemical, small-molecule microarray, fluorescence 635/667 (AID 1075); settings: NRG1 binding, 635 nm fluorescence, higher = more signal;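 note: score combines 667 nm spot fluorescence with signal to noise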
[7] = system: Neuregulin-1 EGF-like domain; experiment: binders of neuregulin-1 EGF-like domain, primary screen, biochemical, small-molecule microarray, 635 nm fluorescence (AID 1081); settings: small-molecule microarray binding, higher = more signal;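 note: binding of the protein to compounds printed on small-molecule microarray slides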
[8] = FRG1 promoter luciferase signal modulators, primary screen, FRG1 inhibition for FSHD, cell-based, C2C12 myotubes, firefly/Renilla luciferase, luminescence (AID 1084); settings: higher = more signal, called active from +8 up or from −8 down
[9] = binders of probe aFST on microarray, primary screen, stem cell growth factor project, biochemical, small-molecule microarray, fluorescence 635/667 (AID 1086); settings: higher = more signal;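 note: score merges 667 nm fluorescence with signal-to-noise of each printed compound spot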
[10] = binders of probe aHhip on microarray, primary screen, stem cell growth factor project, biochemical, small-molecule microarray, fluorescence 635/667 (AID 1087); settings: higher = more signal;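 note: score merges spot fluorescence at 667nm with spot signal to noise ratio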
[11] = system: PRMT1 (protein arginine N-methyltransferase 1); experiment: PRMT1 binders on small-molecule microarrays, primary screen, biochemical, small-molecule microarray, 635 nm fluorescence (AID 1088); settings: small-molecule microarray binding, higher = more signal;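 note: binding of Prmt1 protein to compounds spotted on small-molecule microarray slides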
[12] = yeast growth modulation, basal conditions, primary screen, YJM789 clinical isolate, OD600, 24 h (AID 1089);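 note: growth of clinical yeast isolate S. cerevisiae YJM 789 seeded 1000 cells per well; test concentration not given here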; settings: S. cerevisiae YJM789 growth, higher = more signal, called active from +8 up or from −8 down
[13] = fission yeast growth modulation, primary screen, strain 972, OD600, 24 h, no modulator (AID 1090);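 note: basal condition with compound alone and no growth modifier present; test concentration not given here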; settings: S. pombe 972 growth, higher = more signal, called active from +8 up or from −8 down
[14] = S. cerevisiae growth modulation with rapamycin, primary screen, strain BY4716, OD600, 96 h (AID 1091); settings: higher = more signal, called active from +8 up or from −8 down; note: test concentration not given here
[15] = molecular target: Torsin-1A-interacting protein 2 (Homo sapiens) (UniProt Q8NFQ8); experiment: LULL1 binders on small-molecule microarray, primary screen, cell lysate, human LULL1 lysate, 635/667 nm fluorescence (AID 1092); settings: hLULL1 lysate binding, 635 nm fluorescence, higher = more signal;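 note: probe is lysate of COS7 cells overexpressing human LULL1; score merges per-feature 667 nm fluorescence with signal-to-noise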
[16] = E. coli growth modulation, two-sided OD650, primary screen, E. coli filamentation project, strain DRC41, 24 h (AID 1093); settings: OD650, 24 h, higher = more signal, called active from +8 up or from −8 down;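 note: MC1000 strain lacking acrAB efflux and sulA so SOS filamentation is blocked; test concentration not given here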
[17] = small-molecule microarray binders of probe aLefty2, primary screen, biochemical, biotinylated probe, 635/667 nm fluorescence (AID 1094); settings: higher = more signal;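 note: score merges spot fluorescence near 667 nm with spot signal-to-noise ratio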
[18] = system: Noggin (protein binding on small-molecule microarray); experiment: Noggin binders on small-molecule microarray, primary screen, biochemical, 635/667 nm fluorescence (AID 1095); settings: 635 nm fluorescence, higher = more signal;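 note: score merges 667 nm feature fluorescence with signal to noise over triplicate slides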
[19] = molecular target: Neurogenic locus notch homolog protein 3 (Homo sapiens) (UniProt Q9UM47); experiment: NOTCH3 binders on small-molecule microarray, primary screen, biochemical, 635/667 nm fluorescence (AID 1096); settings: NOTCH3 binding, 635 nm fluorescence, higher = more signal
[20] = small-molecule microarray binders of probe aEGFR, primary screen, biochemical, biotinylated probe, 635/667 nm fluorescence (AID 1097); settings: higher = more signal;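 note: probe is a biotinylated anti-EGFR antibody binding compounds printed on slides; score combines fluorescence near 667 nm and signal to noise of each spot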

Chain of Neurogenic locus notch homolog protein 2 (Homo sapiens) (Q04721 whole entry, looked up, canonical isoform): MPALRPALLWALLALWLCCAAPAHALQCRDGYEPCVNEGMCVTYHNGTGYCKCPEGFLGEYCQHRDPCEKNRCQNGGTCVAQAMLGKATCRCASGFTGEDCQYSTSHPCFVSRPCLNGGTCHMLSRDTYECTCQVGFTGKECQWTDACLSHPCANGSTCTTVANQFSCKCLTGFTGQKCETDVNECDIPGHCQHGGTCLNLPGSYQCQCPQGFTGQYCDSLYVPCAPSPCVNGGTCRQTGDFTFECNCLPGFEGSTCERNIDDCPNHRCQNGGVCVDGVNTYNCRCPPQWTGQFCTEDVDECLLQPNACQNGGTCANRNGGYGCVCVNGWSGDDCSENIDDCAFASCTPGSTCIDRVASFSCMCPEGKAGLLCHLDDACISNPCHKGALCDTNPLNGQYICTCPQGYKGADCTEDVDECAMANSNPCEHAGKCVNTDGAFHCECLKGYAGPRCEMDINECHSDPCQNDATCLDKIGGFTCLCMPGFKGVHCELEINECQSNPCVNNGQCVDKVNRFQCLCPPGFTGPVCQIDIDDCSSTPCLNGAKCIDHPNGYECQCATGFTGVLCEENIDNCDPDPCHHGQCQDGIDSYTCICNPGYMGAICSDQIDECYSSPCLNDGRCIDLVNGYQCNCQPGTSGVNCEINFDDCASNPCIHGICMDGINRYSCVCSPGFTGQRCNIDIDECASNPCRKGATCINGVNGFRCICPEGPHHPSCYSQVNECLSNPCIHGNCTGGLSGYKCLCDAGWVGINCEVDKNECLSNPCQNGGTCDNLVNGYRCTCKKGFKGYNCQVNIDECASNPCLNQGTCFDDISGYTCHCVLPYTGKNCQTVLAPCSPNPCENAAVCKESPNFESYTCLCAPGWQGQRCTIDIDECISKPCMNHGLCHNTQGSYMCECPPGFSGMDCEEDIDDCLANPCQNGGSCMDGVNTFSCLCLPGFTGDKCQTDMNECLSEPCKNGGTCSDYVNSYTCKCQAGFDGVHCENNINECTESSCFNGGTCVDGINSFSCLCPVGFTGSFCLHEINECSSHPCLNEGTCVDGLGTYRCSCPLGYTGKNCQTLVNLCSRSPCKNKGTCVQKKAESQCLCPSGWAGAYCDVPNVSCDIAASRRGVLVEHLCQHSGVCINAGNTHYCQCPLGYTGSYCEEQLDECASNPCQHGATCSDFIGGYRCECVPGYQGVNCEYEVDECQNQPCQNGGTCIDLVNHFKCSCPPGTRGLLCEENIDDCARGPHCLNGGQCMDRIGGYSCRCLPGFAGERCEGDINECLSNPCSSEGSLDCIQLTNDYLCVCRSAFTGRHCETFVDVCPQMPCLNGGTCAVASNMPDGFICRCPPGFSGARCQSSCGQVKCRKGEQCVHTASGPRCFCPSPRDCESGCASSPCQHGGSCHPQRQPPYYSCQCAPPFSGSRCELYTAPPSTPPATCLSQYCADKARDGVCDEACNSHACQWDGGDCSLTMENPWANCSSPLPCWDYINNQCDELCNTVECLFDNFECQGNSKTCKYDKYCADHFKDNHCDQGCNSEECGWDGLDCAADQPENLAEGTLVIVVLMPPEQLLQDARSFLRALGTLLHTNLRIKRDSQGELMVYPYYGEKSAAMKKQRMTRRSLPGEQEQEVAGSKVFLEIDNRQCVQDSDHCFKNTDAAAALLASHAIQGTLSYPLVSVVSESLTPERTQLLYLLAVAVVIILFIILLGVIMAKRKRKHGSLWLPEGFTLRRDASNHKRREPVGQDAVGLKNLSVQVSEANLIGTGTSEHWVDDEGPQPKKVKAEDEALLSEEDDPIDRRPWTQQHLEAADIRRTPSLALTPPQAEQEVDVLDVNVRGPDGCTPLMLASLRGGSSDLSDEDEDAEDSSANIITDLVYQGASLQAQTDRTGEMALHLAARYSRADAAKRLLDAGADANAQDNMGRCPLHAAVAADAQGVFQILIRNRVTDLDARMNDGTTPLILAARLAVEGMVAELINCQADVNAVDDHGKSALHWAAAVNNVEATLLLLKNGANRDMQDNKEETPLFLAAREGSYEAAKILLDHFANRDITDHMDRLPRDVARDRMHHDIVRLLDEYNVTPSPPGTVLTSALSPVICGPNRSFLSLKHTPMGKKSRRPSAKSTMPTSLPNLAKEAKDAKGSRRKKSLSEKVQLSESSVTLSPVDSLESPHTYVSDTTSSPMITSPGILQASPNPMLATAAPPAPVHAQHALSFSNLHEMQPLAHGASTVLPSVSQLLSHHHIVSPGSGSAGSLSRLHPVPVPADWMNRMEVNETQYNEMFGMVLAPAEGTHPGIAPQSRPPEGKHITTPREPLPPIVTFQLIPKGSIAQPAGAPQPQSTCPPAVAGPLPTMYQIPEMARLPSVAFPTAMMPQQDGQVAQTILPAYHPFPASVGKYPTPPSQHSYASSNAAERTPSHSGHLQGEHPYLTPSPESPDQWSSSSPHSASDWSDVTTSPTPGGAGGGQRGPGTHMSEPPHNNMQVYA
Chain of Torsin-1A-interacting protein 2 (Homo sapiens) (Q8NFQ8 whole entry, looked up): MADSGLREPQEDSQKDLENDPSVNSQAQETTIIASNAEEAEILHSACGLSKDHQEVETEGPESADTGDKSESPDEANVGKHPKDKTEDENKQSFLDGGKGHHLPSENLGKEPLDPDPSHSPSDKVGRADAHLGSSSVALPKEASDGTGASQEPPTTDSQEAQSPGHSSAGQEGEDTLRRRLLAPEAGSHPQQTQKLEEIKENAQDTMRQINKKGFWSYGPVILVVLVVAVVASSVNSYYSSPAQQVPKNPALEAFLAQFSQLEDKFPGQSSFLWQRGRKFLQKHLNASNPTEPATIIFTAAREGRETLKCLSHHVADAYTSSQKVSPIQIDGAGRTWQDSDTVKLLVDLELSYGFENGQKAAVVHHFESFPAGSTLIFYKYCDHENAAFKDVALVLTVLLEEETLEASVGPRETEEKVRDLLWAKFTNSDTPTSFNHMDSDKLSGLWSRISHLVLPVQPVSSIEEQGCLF
Chain of Pro-neuregulin-1, membrane-bound isoform (Homo sapiens) (Q02297 whole entry, looked up, the tested form may be a part, canonical isoform): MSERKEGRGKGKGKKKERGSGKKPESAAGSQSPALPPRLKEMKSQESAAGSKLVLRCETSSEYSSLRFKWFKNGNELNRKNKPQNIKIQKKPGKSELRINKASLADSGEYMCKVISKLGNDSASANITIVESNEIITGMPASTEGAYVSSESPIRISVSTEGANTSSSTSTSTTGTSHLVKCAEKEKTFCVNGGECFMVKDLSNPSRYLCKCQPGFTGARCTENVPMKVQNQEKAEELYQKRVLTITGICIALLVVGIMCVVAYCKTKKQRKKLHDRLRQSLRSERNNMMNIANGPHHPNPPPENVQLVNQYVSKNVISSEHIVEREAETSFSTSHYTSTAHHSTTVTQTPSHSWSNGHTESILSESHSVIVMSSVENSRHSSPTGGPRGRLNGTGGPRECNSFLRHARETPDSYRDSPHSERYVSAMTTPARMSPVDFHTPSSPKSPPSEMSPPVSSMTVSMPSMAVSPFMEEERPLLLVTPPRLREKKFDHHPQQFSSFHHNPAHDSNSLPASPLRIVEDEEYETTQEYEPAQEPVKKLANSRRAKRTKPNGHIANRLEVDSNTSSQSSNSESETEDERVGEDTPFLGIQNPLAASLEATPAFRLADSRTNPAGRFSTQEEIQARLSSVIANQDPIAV

| SMILES | composite z-score [1] | composite z-score [2] | composite z-score [3] | composite z-score [4] | composite z-score [5] | composite z-score [6] | composite z-score [7] | z-score [8] | composite z-score [9] | composite z-score [10] | composite z-score [11] | z-score [12] | z-score [13] | z-score [14] | composite z-score [15] | z-score [16] | composite z-score [17] | composite z-score [18] | composite z-score [19] | composite z-score [20] |
| --- | --- | --- | --- | --- | --- | --- | --- | --- | --- | --- | --- | --- | --- | --- | --- | --- | --- | --- | --- | --- |
| CO[C@H]1COC(=O)[C@H](C)NC(=O)[C@@H](C)COC(=O)CC=C[C@@H]1C | -0.618 | 1.06 | -0.116 | 0.409 | -0.0804 | -0.194 | 0.547 | -0.599 (inactive) | 0.0356 | -0.434 | 0.748 | -0.156 (inactive) | 0.473 (inactive) | -0.564 (inactive) | -0.498 | 0.2 (inactive) | -0.103 | 0.3 | 0.674 | -0.02 |
| COCCOC(=O)N1C(=O)[C@@]2(c3cc(C#CC4(O)CCCCCC4)ccc31)[C@H](c1ccc(OCCO)cc1)N1[C@H](c3ccccc3)[C@H](c3ccccc3)OC(=O)[C@H]1[C@@H]2C(=O)NC[C@H](O)c1ccccc1 | -0.0536 | 1.11 | -0.0444 | 0.66 | 0.837 | 1.55 | 1.13 | -0.294 (inactive) | 0.29 | -0.0994 | 1.55 | 2.19 (inactive) | 0.874 (inactive) | 6.86 (inactive) | 2.87 | 1.6 (inactive) | -0.0212 | 0.816 | 1.03 | -0.0555 |
| CC(C)(C)OC(=O)CC[C@]1(C(N)=O)COC(c2ccc(OCCCO)cc2)=N1 | 0.645 | 2.69 | 0.325 | 0.6 | 1.39 | 1.14 | 1.03 | 0.266 (inactive) | 1.19 | 0.462 | 1.09 | 0.0433 (inactive) | -0.391 (inactive) | 0.0262 (inactive) | 3.09 | 0.308 (inactive) | 0.65 | 0.115 | 0.849 | 0.34 |
| O=C1C2=CC[C@H]3C(=O)N(Cc4ccc5c(c4)OCO5)C(=O)[C@H]3[C@H]2[C@H](O)[C@@H]2O[C@H]12 | -0.319 | 0.295 | -0.141 | 0.375 | 0.617 | -0.149 | -0.0029 | 0.593 (inactive) | 0.407 | -0.308 | -1.05 | -0.108 (inactive) | -0.682 (inactive) | -0.611 (inactive) | 0.24 | 0.347 (inactive) | -0.166 | 0.616 | 0.632 | 0.0083 |
| COc1cccc([C@H]2Oc3ccc(OC)cc3C(=NO[C@H](C)c3cn([C@@H]4COC[C@H]4O)nn3)[C@@H]2O)c1 | -0.183 | 0.044 | -0.0867 | -0.246 | -0.315 | 0.0671 | -0.168 | 0.253 (inactive) | -0.324 | -0.305 | -0.499 | 0.0141 (inactive) | 0.874 (inactive) | 0.467 (inactive) | -0.077 | -0.398 (inactive) | -0.126 | -0.427 | -1.34 | -0.267 |
| CCN1C(=O)[C@H]2[C@H]3[C@H](O)[C@H](O)CC(=NOCC=C(C)CCC=C(C)C)[C@H]3CC[C@H]2C1=O | -0.968 | 0.689 | -0.117 | 0.923 | 0.698 | 0.65 | 1.07 | -0.454 (inactive) | 0.617 | 0.183 | 1.56 | -0.541 (inactive) | 0.0853 (inactive) | -1.11 (inactive) | 1.52 | 0.707 (inactive) | -0.0355 | 1.32 | 1.13 | 0.186 |
| COc1ccc(COC(=O)NN=C2C[C@@H](O)[C@@H](O)[C@@H]3[C@@H]4C(=O)N(c5ccc(F)cc5F)C(=O)[C@@H]4CC[C@@H]23)cc1 | 0.827 | 0.515 | -0.0342 | -0.299 | -0.392 | 0.0565 | -1.13 | -0.138 (inactive) | 0.562 | 0.168 | -1.42 | 0.935 (inactive) | -0.423 (inactive) | 0.0088 (inactive) | -0.524 | 0.488 (inactive) | 0.0215 | -0.0901 | 0.14 | -0.117 |
| O=C1[C@H]2[C@H]3[C@H](O)[C@H](O)CC(=NO[C@@H]4O[C@H](CO)[C@@H](O)[C@H](O)[C@H]4O)[C@@H]3CC[C@H]2C(=O)N1Cc1ccccc1 | -0.466 | 1.08 | -0.074 | 0.312 | 0.595 | -0.516 | -0.9 | -0.7 (inactive) | 0.756 | -0.0994 | 0.346 | -0.3 (inactive) | -0.13 (inactive) | -0.556 (inactive) | 0.218 | 0.0628 (inactive) | -0.103 | 0.574 | 0.433 | 0.0673 |
| C=CC[C@]1(C(=O)NCc2ccccc2)N=C(c2ccc(OCCCO)cc2)O[C@H]1c1ccccc1 | 0.674 | 1.1 | -0.0131 | -0.439 | 0.007 | 1.51 | 1.26 | -0.97 (inactive) | 0.991 | -0.0645 | 1.55 | 0.159 (inactive) | -0.46 (inactive) | 6.37 (inactive) | 3.28 | 0.568 (inactive) | -0.0238 | 0.119 | 0.778 | -0.137 |
| O=C1[C@H]2[C@H]3[C@H](O)[C@H](O)CC(=NOC[C@@H](O)COCc4ccco4)[C@H]3CC[C@H]2C(=O)N1C1CCCCC1 | -0.749 | 2.19 | -0.254 | -0.39 | -0.24 | -0.394 | 0.403 | -0.784 (inactive) | 0.101 | -0.156 | 1.1 | 0.432 (inactive) | -0.299 (inactive) | 0.356 (inactive) | -0.522 | -0.263 (inactive) | -0.0841 | 1.19 | 0.214 | -0.0141 |

— PubChem BioAssay
